Shown are actives, neighbours in structure and some others; about 28% of the full set was active somewhere.
CYP2C19 act – cytochrome P450 2C19 (human) activation; recombinant CYP2C19, luciferin-H EGE luminescence; stronger effect = higher value; 0 = fully inhibited enzyme, 1 = untreated enzyme; AID 1025; activation factor at 5 µM; 96,000 tested, under 10 active;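 active means activation factor of at least 2 at 5 µM in the primary screen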;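 further: 0 = wells with 2.5 mM tranylcypromine and 1 = vehicle-only wells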
CYP2C19 inhib – blocks human cytochrome P450 2C19. P33261. CYP2C19 Supersomes, luciferin-H EGE luminescence, 30 min. inhibition, % at 5 µM. actives 21% (n = 96,000);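 active means CYP2C19 inhibition above a set limit at 5 µM in the primary screen, cut at about 50% in these data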;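 further: plate controls were negative control wells for no effect and 2.5 mM tranylcypromine positive control for full effect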
CD11b adhes inh – blocks human CD11b/CD18 adhesion to fibrinogen. P05107+P11215. K562 CD11b/CD18 adhesion to fibrinogen, ATPlite luminescence; Mn2+ added to activate the integrin. inhibition, % at 10 µM. actives 0.54% (n = 93,000);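 active means primary inhibition of 50% or more at 10 µM, then 40% or more on retest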
Target sequence (P05107 whole entry, looked up, other chains not shown): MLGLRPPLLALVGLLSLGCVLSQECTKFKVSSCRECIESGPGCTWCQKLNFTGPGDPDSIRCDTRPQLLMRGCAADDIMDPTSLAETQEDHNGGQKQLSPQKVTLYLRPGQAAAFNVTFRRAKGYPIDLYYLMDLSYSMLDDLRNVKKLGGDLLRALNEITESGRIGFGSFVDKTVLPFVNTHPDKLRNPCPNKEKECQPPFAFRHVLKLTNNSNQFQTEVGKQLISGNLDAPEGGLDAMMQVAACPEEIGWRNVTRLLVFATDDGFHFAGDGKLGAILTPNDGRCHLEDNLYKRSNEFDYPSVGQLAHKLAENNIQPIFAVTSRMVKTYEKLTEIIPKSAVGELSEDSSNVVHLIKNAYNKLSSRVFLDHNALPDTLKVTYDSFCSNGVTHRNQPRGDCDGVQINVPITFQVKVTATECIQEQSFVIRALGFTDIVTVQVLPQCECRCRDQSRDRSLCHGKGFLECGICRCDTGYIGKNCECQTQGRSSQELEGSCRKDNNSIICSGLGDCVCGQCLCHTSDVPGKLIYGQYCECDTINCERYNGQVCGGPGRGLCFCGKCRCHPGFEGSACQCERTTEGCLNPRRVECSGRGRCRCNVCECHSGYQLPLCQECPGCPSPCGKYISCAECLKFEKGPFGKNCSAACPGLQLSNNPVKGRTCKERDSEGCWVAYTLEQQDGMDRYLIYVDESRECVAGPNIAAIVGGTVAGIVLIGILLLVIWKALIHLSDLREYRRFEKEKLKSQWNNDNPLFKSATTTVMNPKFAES
CYP2C9 inh – blocks human cytochrome P450 2C9; P11712; CYP2C9 Supersomes, luciferin-H conversion, luminescence; actives 20% (n = 96,000); inhibition, % at 5 µM;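 active means blocking of liver enzyme CYP2C9 beyond about 50% at 5 µM, limit read from the data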
Mac1 fbg enh – CD11b/CD18-fibrinogen binding enhancement | activation, % at 10 µM | K562 CD11b/CD18 adhesion to fibrinogen, ATPlite luminescence | actives 0.07% (n = 93,000) | P05107+P11215 | AID 1499;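 active means 10 µM primary screen giving 50% or more activity, confirmed by 40% or more on retest at that dose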
CYP2C9 activ – increases human cytochrome P450 2C9 activity; P11712; recombinant CYP2C9, luciferin-H conversion, luminescence; stronger effect = higher value; factor 1 = untreated enzyme, 0 = blocked; activation factor at 5 µM; actives 1.4% (n = 96,000); AID 1024;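 active means activation factor of 2 or more for CYP2C9 at a 5 µM dose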;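 further: 0 = sulfaphenazole-blocked wells and 1 = vehicle-only wells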
Starred values were filed as active, the others as inactive; x = no result given.

SMILES	CYP2C19 act	CYP2C19 inhib	CD11b adhes inh	CYP2C9 inh	Mac1 fbg enh	CYP2C9 activ
COc1ccc(NC(=S)NCCc2c[nH]c3ccc(OC)cc23)c(OC)c1	0.3	71*	x	62*	x	0.4
O=C(CSc1nnc(-c2ccc(Cl)cc2)o1)N1CCN(c2ccccc2)CC1	1.2	-22	-8	-14	100	1.1
N#Cc1nc(-c2ccco2)oc1N1CCC(Cc2ccccc2)CC1	0.2	82*	47	91*	0	0.1
CCCNC(=O)c1ccccc1NC(=O)c1ccc(CSc2ccccc2)cc1	0.3	74*	-41	79*	2	0.2
Cc1sc2nc(SCC(=O)C(C)(C)C)n(Cc3ccco3)c(=O)c2c1C	0.9	12	x	73*	x	0.3
CC(C)CN(CC(C)C)S(=O)(=O)N1CCC(C(=O)NC2CCCCCCC2)CC1	1	3	-11	9	0	0.9
Cc1ccc(OCC(=O)Nc2ccc(N3CCOCC3)cc2)cc1	1	0	8	4	-1	1
CCn1nnc(-c2ccccc2NC(=O)c2cc(OC)cc(OC)c2)n1	0.9	11	-6	19	-8	0.8
COC(=O)c1ccc(Sc2ccc(Cl)cc2)c(N)c1	0.6	39	24	48	-4	0.5
CCOC(=O)c1ccc(NC(=O)COC)cc1	0.8	23	-46	16	6	0.8
O=C(ONc1ccc(N=NC(=O)c2ccccc2O)cc1)c1ccccc1	0.2	84*	14	71*	97	0.3
CC(C)(C)N=Cc1cc(-c2ccccc2)sc1O	0.9	8	3	6	2	0.9
CC(C)(C)C1CCC2(CC1)Nc1cccc3cccc(c13)N2	0	96*	14	80*	-1	0.2
CCOc1ccccc1N(CC(=O)Nc1ccc2c(c1)OCO2)S(C)(=O)=O	0.9	12	-2	32	0	0.7
COc1ccc(/C=N/NC(=O)C2c3ccccc3Oc3ccccc32)c(OC)c1	0.9	9	-52	4	-3	1
Cc1cc(S(=O)(=O)Nc2cc(C)c(O)c(C)c2)c(C)s1	0	100*	67	4	4	1
Cc1c(Cl)cccc1NC(=O)c1cccc(OC(F)F)c1	0.3	72*	1	0	-1	1
CCCOc1ccc(C2=NNC(=O)CC2)cc1	x	x	-20	x	1	x
CCc1ccccc1NC(=O)Cn1nc(C(F)(F)F)cc1C1CC1	0.2	83*	-1	5	-2	0.9
O=C(Cn1cnc2ccccc2c1=O)NCCC(=O)N1CCN(c2ccccc2)CC1	1	-3	-23	31	0	0.7
CCCCCCCCS(=O)c1sc2nc(C)cc(C)c2c1N (centres undefined)	0.1	88*	44	79*	-4	0.2
COc1ccc2cc(CCNC(=O)c3ccc(Br)o3)c(=O)[nH]c2c1	0.5	51*	-48	25	0	0.8
CCc1nnc(NC(=O)CSc2nc3ccccc3o2)s1	1	2	2	59*	1	0.4
COc1cccc(NC(=O)N2CCN(c3cccc(C)c3C)CC2)c1	0.8	18	7	-102	5	2*
CCCCOc1ccccc1N	1	1	-17	6	1	0.9
SMILES	CYP2C19 act	CYP2C19 inhib	CD11b adhes inh	CYP2C9 inh	Mac1 fbg enh	CYP2C9 activ
COCCn1c(SCC(=O)Nc2ccc(S(=O)(=O)N3CCOCC3)cc2)nc2ccccc21	0.8	16	-7	66*	-4	0.3
CCCCC(=O)Nc1cccc(NC(=O)c2ccc3c(c2)OCO3)c1	0.8	21	-5	49	-3	0.5
Cc1ccc(-c2noc(CN(C(=O)c3cccs3)C(C)C)n2)cc1	0.6	45	6	74*	-2	0.3
COc1ccc(CCNC(=O)C23CN(Cc4ccccc4)CC2C(c2ccc([N+](=O)[O-])cc2)=NO3)cc1 (centres undefined)	0.2	81*	4	59*	0	0.4
COc1ccc(CCNS(=O)(=O)c2cccc(C(=O)O)c2)cc1OC	0.9	6	11	10	-2	0.9
CCOCCCNCc1cccc(OC)c1	0.6	38	-60	15	4	0.9
Cc1cc([N+](=O)[O-])ccc1NC(=S)NC(=O)C(c1ccccc1)c1ccccc1	0.8	22	18	66*	1	0.3
Cc1cc(=O)oc2cc(OCC3CC(c4ccc(N(C)C)cc4)=NO3)ccc12 (centres undefined)	0.9	10	-3	15	-2	0.9
Cc1ccc(S(=O)(=O)NCCOC(=O)Nc2sc(=S)n(C)c2C)cc1	0.3	73*	-1	-3	3	1
O=C(Cc1ccc(Nc2nc3ccc(Br)cc3[nH]2)cc1)NCCc1cccs1	0.3	67*	58	94*	-2	0.1
CN(C)S(=O)(=O)Oc1ccccc1C(=O)Nc1cccc(C(F)(F)F)c1	0.1	86*	x	8	x	0.9
O=C(NCc1ccc(F)cc1)C(c1cccs1)N(C(=O)c1csnn1)C1CC1 (centres undefined)	0.8	23	2	-14	0	1.1
Cc1ccccc1Nc1cc2ccccc2c(=O)[nH]1	0.7	31	51	14	3	0.9
CCCCOc1ccc(C(=O)OC2CC(C)N(C)CC2C)cc1 (centres undefined)	0.9	11	-8	2	8	1
COc1ccc(C2=NOC(C(=O)NCc3ccccc3)C2)cc1 (centres undefined)	0.7	34	10	-36	2	1.4
CC1=C(C(=O)Nc2cc(C)ccn2)C(c2ccc(C)cc2)C2=C(CCCC2=O)N1 (centres undefined)	0.8	19	-2	24	5	0.8
COc1ccc2c(c1)[nH]c1c(Cl)ncnc12	x	x	35	x	1	x
COc1ccc(CC(=O)Nc2ccc(-c3cn4ccc(C)cc4n3)cc2)cc1	0.3	67*	-7	41	-3	0.6
CC(C)NC(=O)CSc1nnc(C2CC2)n1-c1ccccc1	1	1	1	2	-2	1
CCOc1ccc(NC(=O)N(CCC(C)C)C2CCN(C(C)=O)CC2)cc1	0.9	6	13	10	-4	0.9
CCOc1cc(C(=O)OCc2ccc(C(=O)OC)o2)cc(Br)c1OC	0.9	14	9	22	-3	0.8
Cc1occc1-c1nnc(SCC(=O)Nc2ccccc2)n1Cc1ccccc1	0.7	34	-4	62*	-2	0.4
COC(=O)C1=C2SC(C)C(=O)N2C(N)=C(C#N)C1c1cc(OC)c(OC)c(OC)c1 (centres undefined)	0.9	12	6	24	-2	0.8
CC(=O)Nc1ccc(OCC(=O)c2ccc(C)cc2C)cc1	0.3	72*	10	-2	0	1
